Structures are written as SMILES. ± gives the standard deviation of the averaged measurements.

Experiment [1] concerns DLD1. Nature of the experiment: cell viability (CellTiter-Glo) relative to plate median (fraction of plate median); higher = more viable cells. As to conditions: 5 µM; treatment time 24 h; reporter: 7TFP. The essentials: (§1)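 For this screen, colorectal cancer cell lines carrying stable lentiviral TCF/Wnt firefly luciferase reporters, either 7TFP or TCF4/Wnt, were seeded into 384-well plates. A day's wait of 24 h preceded addition of library compounds at a final 5 µM, which stayed on the cells for 24 h. Firefly luciferase or CellTiterGlo luminescence, read on parallel plates, was normalised to the plate median per well, and the reported value is the mean of two independent replicates.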
Background: ATP-based viability assays read luminescence as a measure of living cells.

The next experiment deals with HCT116. The experiment is described as above. Conditions: 5 µM; treatment time 24 h; reporter: TCF4/Wnt. In short, it runs like this:
as §1

Experiment [2] deals with SW480. The experiment is described as above. Conditions: 5 µM; treatment time 24 h; reporter: 7TFP. The essentials: as §1
The subject of experiment [3] is DLD1. Nature of the experiment: TCF/Wnt firefly luciferase reporter signal relative to plate median (fraction of plate median); higher = higher Wnt reporter signal. As to conditions: 5 µM; treatment time 24 h; reporter: 7TFP. The essentials:
as §1

For experiment [4], the system named is SW480. Described as above. As to conditions: 5 µM; treatment time 24 h; reporter: 7TFP. In short, it runs like this:
as §1

For the compound `C[C@@H]1NC(=O)[C@H](Cc2ccccc2)NC1=O` [cyclo(alanylphenylalanyl)], the figures for the cell viability in the experiment on DLD1 [1], in the experiment with HCT116 and in the experiment with SW480 [2] were 1 ± 0.053, 0.997 ± 0.17 and 0.96 ± 0.025, respectively. Moreover, the “TCF/Wnt firefly luciferase reporter signal” value in the experiment on DLD1 [3] turned out to be 0.987 ± 0.12; in the experiment with SW480 [4] it was 1.04 ± 0.014.

On to `CC(=O)O[C@]1(C)CC[C@@]23C[C@H]1C(C)(C)[C@@H]2CC[C@H]3C`, for which the cell viability in the experiment on DLD1 [1] turned out to be 0.986 ± 0.035; in the experiment with HCT116, 0.918 ± 0.033; with SW480 [2] it was 1 ± 0.067. The “TCF/Wnt firefly luciferase reporter signal” value stood at 1.05 ± 0.086 with DLD1 [3] and 0.934 ± 0.017 in the experiment on SW480 [4].

`CC(=O)O[C@H]1C[C@@H]2CC[C@@H]3[C@H](CC[C@@]4(C)[C@H]3C[C@H]([N+]3(C)CCCCC3)[C@@H]4OC(C)=O)[C@@]2(C)C[C@@H]1N1CCCCC1`: the cell viability in the experiment on DLD1 [1] was 0.976 ± 0.077; with HCT116 it was 1.03; in the experiment with SW480 [2], 1.004 ± 0.0092. Also, the “TCF/Wnt firefly luciferase reporter signal” value in the experiment on DLD1 [3] stood at 1.03 ± 0.1; in the experiment with SW480 [4] it was 1.1 ± 0.014.

As to `C#C[C@]1(O)CC[C@H]2[C@@H]3CCC4=CC(=O)CC[C@@H]4[C@H]3CC[C@@]21C`, the cell viability in the experiment on DLD1 [1] was found to be 1.15 ± 0.085; in the experiment with HCT116 it was 0.9935 ± 0.0092; in the experiment on SW480 [2] it was 1.04 ± 0.064. Also, the “TCF/Wnt firefly luciferase reporter signal” value with DLD1 [3] is 0.847 ± 0.27; with SW480 [4] it was 0.931 ± 0.03.

For `O=C(O)c1cc2cc(F)ccc2[nH]1`, the values for the cell viability with DLD1 [1], in the experiment on HCT116 and with SW480 [2] were 1.02 ± 0.053, 1.115 ± 0.0071 and 1.07 ± 0.085, respectively. Besides, the “TCF/Wnt firefly luciferase reporter signal” value is 0.963 ± 0.0057 in the experiment on DLD1 [3] and 1.08 ± 0.085 in the experiment on SW480 [4].

Turning to `COc1ccc(-c2cc(=O)c3c(O)c(OC)c(OC)c(OC)c3o2)cc1`, the figures for the cell viability with DLD1 [1], with HCT116 and in the experiment on SW480 [2] were 1.01 ± 0.032, 1.04 ± 0.072 and 1.02 ± 0.055, respectively. Further, the figures for the “TCF/Wnt firefly luciferase reporter signal” value in the experiment on DLD1 [3] and in the experiment with SW480 [4] were 0.953 ± 0.062 and 1.01 ± 0.021, respectively.

As to `O=C1O[C@H](CO)[C@@H](O)[C@H](O)[C@H]1O`, the cell viability came out at 1.005 ± 0.0071 in the experiment with DLD1 [1], 1.035 ± 0.0071 with HCT116 and 1.085 ± 0.0071 with SW480 [2]. The “TCF/Wnt firefly luciferase reporter signal” value in the experiment with DLD1 [3] was determined as 0.949 ± 0.051; with SW480 [4], 0.945 ± 0.13.

In the case of `O=c1ccc2cc(O)c(O)cc2o1`, the cell viability was found to be 1.03 ± 0.19 with DLD1 [1], 1.13 ± 0.028 with HCT116 and 1.04 ± 0.014 with SW480 [2]. Moreover, the “TCF/Wnt firefly luciferase reporter signal” value with DLD1 [3] stood at 0.994 ± 0.066; in the experiment with SW480 [4] it was 0.893 ± 0.015.

`CCCC(=O)NCCc1ccccc1` [N-(2-Phenyl)ethylbutyramide]: the cell viability in the experiment on DLD1 [1] was found to be 1.07 ± 0.11; in the experiment on HCT116 it was 1.08 ± 0.15; in the experiment with SW480 [2] it was 1.06 ± 0.071. For the same compound, the figures for the “TCF/Wnt firefly luciferase reporter signal” value in the experiment on DLD1 [3] and in the experiment with SW480 [4] were 1.07 ± 0.14 and 0.9865 ± 0.00071, respectively.

On to `O=c1c(-c2ccccc2)coc2cc(O)cc(O)c12`, for which the cell viability in the experiment on DLD1 [1] stood at 0.94 ± 0.11; in the experiment with HCT116, 0.883 ± 0.027; in the experiment with SW480 [2] it was 0.993 ± 0.053. The results for the “TCF/Wnt firefly luciferase reporter signal” value in the experiment with DLD1 [3] and in the experiment with SW480 [4] were 0.926 ± 0.097 and 1.04 ± 0.18, respectively.

As for `CN1CCc2cccc3c2[C@H]1Cc1ccc(O)c(O)c1-3`, the figures for the cell viability with DLD1 [1], in the experiment with HCT116 and in the experiment on SW480 [2] were 0.957 ± 0.06, 1.04 ± 0.088 and 0.992 ± 0.025, respectively. Also, the “TCF/Wnt firefly luciferase reporter signal” value was found to be 1.1 ± 0.057 in the experiment on DLD1 [3] and 0.978 ± 0.088 in the experiment on SW480 [4].

`OCCc1ccccc1`: the cell viability with DLD1 [1] is 0.986; with HCT116, 0.995 ± 0.05; in the experiment on SW480 [2], 0.959 ± 0.03. For the same compound, the “TCF/Wnt firefly luciferase reporter signal” value is 1.16 ± 0.085 in the experiment with DLD1 [3] and 1.12 ± 0.092 with SW480 [4].

Consider `COc1ccc(-c2cc(=O)c3c(O)cc(O[C@H]4O[C@H](CO[C@@H]5O[C@@H](C)[C@H](O)[C@@H](O)[C@H]5O)[C@@H](O)[C@H](O)[C@H]4O)cc3o2)cc1`, for which the cell viability in the experiment on DLD1 [1] was determined as 0.995 ± 0.079; in the experiment with HCT116 it was 0.88 ± 0.1; in the experiment on SW480 [2], 0.979 ± 0.059. Also, the “TCF/Wnt firefly luciferase reporter signal” value was 1.02 ± 0.029 with DLD1 [3] and 0.9475 ± 0.00071 in the experiment with SW480 [4].

As to `C[C@H]1[C@H](C)CC[C@]2(C(=O)O)CC[C@]3(C)C(=CC[C@@H]4[C@@]5(C)C[C@@H](O)[C@H](O)[C@@](C)(CO)[C@@H]5[C@H](O)C[C@]43C)[C@H]12`, the cell viability in the experiment with DLD1 [1] was determined as 1.01 ± 0.048; in the experiment with HCT116 it was 1.09 ± 0.099; in the experiment on SW480 [2], 0.985 ± 0.0085. In addition, the “TCF/Wnt firefly luciferase reporter signal” value in the experiment with DLD1 [3] was determined as 0.919 ± 0.05; in the experiment with SW480 [4], 1.045 ± 0.0071.

For the origin of these results see the supplement of paper PMC6522484.
